Rows were chosen to be rich in hits. Some 2.3% of all compounds tested hit in one or more screens of this group.
HepG2 tox-1: qHTS for Inhibitors of TGF-b: Cytotox Counterscreen; HepG2 CAGA-GFP viability, ATP luminescence, 18 h; Potency, µM (titrated, usually from 46.1 µM), actives largely listed as cytotoxic; 410,000 compounds, 0.76% hits
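HepG2 CAGA-GFP cells (1000/well, DMEM with 1% FBS) received compound, then TGF-beta at 500 pg/mL final, and were incubated 18 hours at 37 degrees C. Viability was read by CellTiter-Glo luminescence. Media-only wells were set as complete cell-killing and DMSO as no toxicity.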
ATXN2 expr inh: Primary qHTS for Inhibitors of ATXN expression; HEK-293 ATXN2-luciferase reporter, luminescence, 24 h; Potency, µM (series often up to 57 µM), most hits filed as inhibitors; 360,000 compounds, 0.72% hits; AID 1745845, 2022; further: nearly all actives have a fitted effect of over 55% in size
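qHTS (up to 57 uM final) was run with 24 h compound exposure of reporter cells at 37 °C. Each well was multiplexed: SteadyGlo luminescence measured ATXN2-luciferase expression after a fluorogenic Gly-Phe-AFC viability readout (25 uM final).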
S2 tox: Viability Counterscreen for Primary qHTS for Inhibitors of ATXN expression; 400,000 compounds, 0.49% hits; S2 cells (HEK-293 line with an ATXN2-luciferase reporter) viability, CellTiter-Fluor protease fluorescence, 24 h; Potency, µM (top dose mostly 56.7 µM), hits mostly cytotoxic; further: nearly all actives have a fitted effect of over 40% in size
TGFb inhibitor: qHTS for Inhibitors of TGF-b. 410,000 compounds, 1.2% hits. HepG2 CAGA-GFP TGF-b/SMAD3 reporter, GFP fluorescence, 18 h; TGF-beta stimulated, 500 pg/mL final. Potency, µM (top dose mostly 46.1 µM), actives largely listed as inhibitors; further: nearly all actives have a fitted effect of over 65% in size
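First, reporter cells (HEPG2 CAGA-GFP) rested 2 h at 37 degrees C. Next, compounds were pinned in and TGF-beta added to 500 pg/mL final. After 18 h, GFP was imaged per cell and summed per well.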
TGFb CAGA inh: qHTS for Inhibitors of TGF-b: Confirmation of Cherry Picks; shares compounds with TGFb inhibitor; Potency, µM (top dose mostly 46.1 µM), hits mostly inhibitors; HepG2 CAGA-GFP TGF-b reporter, GFP fluorescence, 18 h; cells stimulated with TGF-beta, 500 pg/mL; 1,600 compounds, 63% hits; further: nearly all actives have a fitted effect of over 65% in size
HepG2 tox-2: qHTS for Inhibitors of TGF-b: Cytotox Counterscreen for Cherry Picks; shares compounds with TGFb inhibitor; HepG2 CAGA-GFP viability, ATP luminescence, 18 h; cells stimulated with TGF-beta, 500 pg/mL; Potency, µM (doses to about 46.1 µM), actives largely listed as inhibitors; 1,600 compounds, 27% hits; further: nearly all actives have a fitted effect of over 70% in size
TGFb CCL64 inh: qHTS for Inhibitors of TGF-b: CCL64 Cells Orthogonal Assay for Cherry Picks; shares compounds with TGFb inhibitor; Potency, µM (titrated, usually from 46.1 µM), most hits filed as inhibitors; CCL64 CAGA-GFP reporter, TGF-b stimulated, GFP fluorescence, 18 h; 1,600 compounds, 41% hits; further: nearly all actives have a fitted effect of over 65% in size
COP TGFb inh: qHTS for Inhibitors of TGF-b: Hit Validation in HepG2 Cells using COP promoter; Potency, µM (highest dose often 46.1 µM), usual class: inhibitors; HepG2 COP-GFP TGF-b reporter, GFP fluorescence, 18 h; cells stimulated by added recombinant TGF-beta; 1,600 compounds, 3% hits; AID 720537, 2013; shares compounds with TGFb inhibitor; further: nearly all actives have a fitted effect of over 70% in size
Hits are given with their value; . = inactive; ? = inconclusive; / = no result given; ! = not active in a repeat; [ ] = another dose, or the depositor's remark. The call rests on the fitted dose curve; in most records, active means well fitted curve in the direction sought with a large enough effect; inconclusive means small, poorly fitted or top-dose-only effect, or another doubt; inactive means no such curve, though single readings can be large; an effect the other way counts as inactive or inconclusive.

SMILES	HepG2 tox-1	ATXN2 expr inh	S2 tox	TGFb inhibitor	TGFb CAGA inh	HepG2 tox-2	TGFb CCL64 inh	COP TGFb inh
COc1ccc(C2CC(=O)Oc3c(C(CCN4CCOCC4)c4ccc5c(c4)OCO5)c(OC)cc(OC)c32)cc1 (stereo not drawn)	.	/	/	.	/	/	/	/
Cc1cc(N2CCOCC2)nc(NCc2ccccc2)n1	.	.	.	10µM	14.6µM	.	?	.
CCC1CN(CCC(=O)N2CCN(c3ncccn3)CC2)Cc2cc(OC)ccc2O1 (stereo not drawn)	/	/	.	/	/	/	/	/
CC(C)CC(NC(=O)c1cccs1)c1nnc(SCc2ccc(Cl)c(Cl)c2)n1C (stereo not drawn)	.	.	?	5.6µM	18µM	18µM	?	.
O=C1NCCCc2c1oc1ccc(O)cc21	.	.	.	.	/	/	/	/
c1ccc(-c2csc3ncnc(NCC4COc5ccccc5O4)c23)cc1 (stereo not drawn)	.	?	?	3.5µM	2.6µM	?	15µM	.
CCOC(=O)N1CCN(Cc2ccc(O)c3ncccc23)CC1	.	.	?	7.08µM	?	?	5.8µM	.
COc1ccc(CC(=O)Nc2oc(-c3ccccc3)c(-c3ccccc3)c2C#N)cc1OC	.	.	.	?	/	/	/	/
COc1cccc(/C=C2/SC(=S)N(CC(=O)Nc3nccs3)C2=O)c1	.	/	/	.	/	/	/	/
Cc1ccc(SC[C@H](C)CN2CC[C@H](C(C)(C)C)CCC2=O)cc1	11µM!	.	.	10µM	?	?	21µM	.
Cc1sc2ncnc(NCC3COc4ccccc4O3)c2c1C (stereo not drawn)	.	?	.	?	/	/	/	/
Fc1ccc(-c2nc(-c3cccs3)c(-c3cccs3)[nH]2)cc1	.	/	/	.	/	/	/	/
CCN(C[C@H]1N[C@@](CC)(C(=O)OC)[C@H]2C(=O)N(Cc3ccccc3)C(=O)[C@@H]12)C(=O)Nc1ccc(C)cc1	.	.	.	.	/	/	/	/
CC(=O)c1cccc(NC(=O)/C=C/c2ccc([N+](=O)[O-])s2)c1	.	?	/	7.1µM	4.1µM	12µM	2.1µM	.
CCCCn1nnnc1C(c1ccnc2ccccc12)N1CCN(C/C=C/c2ccccc2)CC1 (stereo not drawn)	.	.	?	?	/	/	/	/
Nc1nc2[nH]cc(CCc3ccc(C(=O)N[C@@H](CCC(=O)O)C(=O)O)cc3)c2c(=O)[nH]1	.	.	/	.	/	/	/	/
CN(C)c1ccc(C=O)c(F)c1	.	/	/	.	/	/	/	/
O=C(c1ccc([N+](=O)[O-])s1)N1CCc2ccccc21	.	.	.	.	/	/	/	/
Cc1ccc(C(=O)N(Cc2cc3cccc(C)c3nc2N(C)C)CC2CCCO2)cc1 (stereo not drawn)	/	/	.	/	/	/	/	/
O=C(NCCc1cccnc1)c1cc(COc2ccc(F)cc2Cl)on1	.	.	.	12.6µM	?	.	?	.
CCCOc1ccc(CSc2nc3ccccc3[nH]2)cc1	.	.	?	10µM	.	?	?	.
CCc1noc(C)c1C(=O)Nc1nc(-c2ccc(Cl)cc2Cl)cs1	.	.	?	11µM	15µM	15µM	?	.
Cc1ccc(Cn2c(C(CO)Nc3nc(-c4ccc(F)cc4)cs3)nc3ccccc32)cc1 (stereo not drawn)	.	?	/	.	/	/	/	/
COc1ccc(-c2nc3cc(C)ccc3cc2CN(C(=O)c2csc(C)n2)C2CC2)cc1OC	/	/	.	/	/	/	/	/
Cc1cccc(N2CCN(C(=O)c3cn(CC(C)C)c(=O)c4c3c3ccccc3n4C)CC2)c1C	.	.	.	.	/	/	/	/
SMILES	HepG2 tox-1	ATXN2 expr inh	S2 tox	TGFb inhibitor	TGFb CAGA inh	HepG2 tox-2	TGFb CCL64 inh	COP TGFb inh
COc1ccccc1N1CCN(Cc2cc(Br)c(O)c3ncccc23)CC1	.	3.77µM	?	?	?	.	4.11µM	.
Cc1ccc(COC(=O)c2nn(C)c(=O)c3ccccc23)cc1	.	.	.	?	?	.	.	.
COc1cc(C(=O)N2CC(=O)Nc3ccccc32)cc(OC)c1OC	.	/	.	.	/	/	/	/
Cc1ccccc1CN1[C@H](C)[C@H](c2ccccc2)OCCS1(=O)=O	.	/	/	?	/	/	/	/
C[C@@H]1COc2cccc(N3CCN(Cc4ccccc4F)CC3)c2S(=O)(=O)N1	/	.	.	/	/	/	/	/
COc1ccc(Nc2c3ccccc3nc3ccccc23)cc1	.	?	.	?	/	/	/	/
CCOc1ccc(CCN2C(=S)N([C@@H](Cc3ccc(O)cc3)CN3CCC[C@@H]3CN3C(=S)NC[C@@H]3CC(C)C)C[C@@H]2Cc2ccc(O)cc2)cc1	.	?	7.08µM	4.47µM	8.2µM	11.6µM	5.17µM	.
CCN(C(=O)c1cc2c(C)nc3ccccc3c2o1)c1cc(Cl)ccc1OC	.	?	.	10µM	?	.	?	.
COCc1c(C(=O)N2CCN(C3CCCC3)CC2)cnn1-c1ncc2c(n1)-c1ccccc1CCC2	/	/	.	/	/	/	/	/
Cc1ccnc(Nc2nc(-c3ccccc3)cs2)c1	.	/	.	10µM	.	.	.	.
O=C(OCc1cc(=O)n2c(n1)sc1ccccc12)c1ccc(O)cc1	.	.	.	.	/	/	/	/
O=C1NC(=O)C(=Cc2ccc3c(c2)OC(F)(F)O3)S1	/	.	/	/	/	/	/	/
CC1CCN2c3ccccc3CC3(C(=O)OC(C)(C)OC3=O)C2C1 (stereo not drawn)	.	/	/	?	/	/	/	/
Oc1ccc(C[C@H]2CNC(=S)N2C[C@H]2CCCN2C[C@H](Cc2ccccc2)N2C[C@H](Cc3ccc(O)cc3)N(CCc3ccccc3)C2=S)cc1	.	?	?	7.08µM	6.51µM	?	3.66µM	.
COc1ccc(-c2[nH][nH]c(=O)c2NC(=O)c2ccccn2)cc1	.	.	.	.	/	/	/	/
COc1ccc(C(=O)C(CN2CCOCC2)c2ccccc2)cc1F (stereo not drawn)	.	?	?	4µM	?	15µM	7.3µM	.
Cc1ccc(S(=O)(=O)Nc2cccc3cccnc23)c([N+](=O)[O-])c1	.	10µM	?	4.5µM	.	?	?	.

Source: PubChem (National Center for Advancing Translational Sciences (NCATS))
